# ChEMBL document CHEMBL1961873, “Compounds: GSK PKIS; Assays: Nanosyn kinase panel” (2012)
# Tests used:
# [1] = molecular target: T1, Tyrosine-protein kinase ITK/TSK (Homo sapiens) (UniProt Q08881); details: at 1 µM;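 note: values are mean percent inhibition of ITK from the GSK PKIS screen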
# T1 sequence (whole entry): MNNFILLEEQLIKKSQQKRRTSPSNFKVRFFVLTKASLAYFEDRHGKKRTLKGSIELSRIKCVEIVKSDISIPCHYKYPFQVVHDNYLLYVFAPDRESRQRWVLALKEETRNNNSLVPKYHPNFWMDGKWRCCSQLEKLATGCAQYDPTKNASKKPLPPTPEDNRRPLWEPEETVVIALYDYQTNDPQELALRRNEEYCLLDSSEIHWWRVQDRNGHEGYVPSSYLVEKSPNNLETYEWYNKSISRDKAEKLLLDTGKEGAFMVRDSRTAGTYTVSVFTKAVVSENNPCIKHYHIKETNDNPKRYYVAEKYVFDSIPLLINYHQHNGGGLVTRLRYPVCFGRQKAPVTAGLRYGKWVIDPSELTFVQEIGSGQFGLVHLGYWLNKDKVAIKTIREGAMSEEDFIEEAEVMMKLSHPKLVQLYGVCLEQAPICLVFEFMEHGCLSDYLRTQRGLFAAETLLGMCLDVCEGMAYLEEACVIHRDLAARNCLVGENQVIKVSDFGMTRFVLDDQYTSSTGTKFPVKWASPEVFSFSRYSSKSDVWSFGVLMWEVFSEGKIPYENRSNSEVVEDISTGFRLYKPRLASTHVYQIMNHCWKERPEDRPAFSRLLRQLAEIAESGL
# [2] = molecular target: Tyrosine-protein kinase JAK1 (Homo sapiens) (UniProt P23458); details: at 0.1 µM
# [3] = molecular target: Tyrosine-protein kinase JAK1 (Homo sapiens) (UniProt P23458); details: at 1 µM
# [4] = molecular target: Tyrosine-protein kinase JAK2 (Homo sapiens) (UniProt O60674); details: at 0.1 µM
# [5] = molecular target: Tyrosine-protein kinase JAK2 (Homo sapiens) (UniProt O60674); details: at 1 µM
# [6] = molecular target: T2, Tyrosine-protein kinase JAK3 (Homo sapiens) (UniProt P52333); details: at 0.1 µM
# T2 sequence (whole entry): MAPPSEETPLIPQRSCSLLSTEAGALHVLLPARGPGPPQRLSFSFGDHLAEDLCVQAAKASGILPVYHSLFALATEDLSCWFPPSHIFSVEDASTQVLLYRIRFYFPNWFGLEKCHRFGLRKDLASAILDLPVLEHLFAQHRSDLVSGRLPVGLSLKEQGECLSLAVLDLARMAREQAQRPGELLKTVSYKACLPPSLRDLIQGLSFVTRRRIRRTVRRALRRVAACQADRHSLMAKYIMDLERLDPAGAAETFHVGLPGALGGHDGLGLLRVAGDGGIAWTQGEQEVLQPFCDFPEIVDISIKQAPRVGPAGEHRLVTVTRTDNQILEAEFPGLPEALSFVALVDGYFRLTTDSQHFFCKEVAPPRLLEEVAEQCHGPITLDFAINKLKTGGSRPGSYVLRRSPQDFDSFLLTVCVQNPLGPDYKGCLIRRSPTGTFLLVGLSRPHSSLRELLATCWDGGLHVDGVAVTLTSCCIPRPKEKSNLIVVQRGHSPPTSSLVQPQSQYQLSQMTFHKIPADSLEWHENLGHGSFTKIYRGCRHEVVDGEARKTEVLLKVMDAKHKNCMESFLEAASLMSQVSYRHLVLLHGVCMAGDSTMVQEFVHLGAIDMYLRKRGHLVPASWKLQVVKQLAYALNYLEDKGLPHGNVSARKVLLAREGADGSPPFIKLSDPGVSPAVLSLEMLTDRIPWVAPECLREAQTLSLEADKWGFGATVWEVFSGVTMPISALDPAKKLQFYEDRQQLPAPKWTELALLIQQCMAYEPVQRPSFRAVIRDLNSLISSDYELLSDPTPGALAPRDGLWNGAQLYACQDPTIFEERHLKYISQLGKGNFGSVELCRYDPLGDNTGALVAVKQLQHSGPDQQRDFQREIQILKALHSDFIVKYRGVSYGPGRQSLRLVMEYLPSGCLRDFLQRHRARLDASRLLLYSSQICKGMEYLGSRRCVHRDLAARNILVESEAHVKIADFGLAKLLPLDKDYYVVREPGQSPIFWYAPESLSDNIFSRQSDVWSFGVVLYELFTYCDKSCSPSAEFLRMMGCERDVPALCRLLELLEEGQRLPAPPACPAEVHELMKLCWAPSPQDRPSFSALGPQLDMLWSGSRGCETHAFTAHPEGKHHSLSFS
# [7] = molecular target: T2, Tyrosine-protein kinase JAK3 (Homo sapiens); details: at 1 µM
# [8] = molecular target: Vascular endothelial growth factor receptor 2 (Homo sapiens) (UniProt P35968); details: at 0.1 µM
# [9] = molecular target: Vascular endothelial growth factor receptor 2 (Homo sapiens) (UniProt P35968); details: at 1 µM
# [10] = molecular target: Mast/stem cell growth factor receptor Kit (Homo sapiens) (UniProt P10721); details: at 0.1 µM
# [11] = molecular target: Mast/stem cell growth factor receptor Kit (Homo sapiens) (UniProt P10721); details: at 1 µM
# [12] = test system: Mast/stem cell growth factor receptor Kit (Homo sapiens), P10721 [D816V]; details: at 0.1 µM
# [13] = test system: Mast/stem cell growth factor receptor Kit (Homo sapiens), P10721 [D816V]; details: at 1 µM
# [14] = test system: Mast/stem cell growth factor receptor Kit (Homo sapiens), P10721 [T670I]; details: at 0.1 µM
# [15] = test system: Mast/stem cell growth factor receptor Kit (Homo sapiens), P10721 [T670I]; details: at 1 µM
# [16] = test system: Mast/stem cell growth factor receptor Kit (Homo sapiens), P10721 [V560G]; details: at 0.1 µM
# [17] = test system: Mast/stem cell growth factor receptor Kit (Homo sapiens), P10721 [V560G]; details: at 1 µM
# [18] = molecular target: Tyrosine-protein kinase Lck (Homo sapiens) (UniProt P06239); details: at 0.1 µM
# [19] = molecular target: Tyrosine-protein kinase Lck (Homo sapiens) (UniProt P06239); details: at 1 µM
# [20] = molecular target: Leukocyte tyrosine kinase receptor (Homo sapiens) (UniProt P29376); details: at 0.1 µM
# Sequence of Leukocyte tyrosine kinase receptor (Homo sapiens) (P29376 whole entry): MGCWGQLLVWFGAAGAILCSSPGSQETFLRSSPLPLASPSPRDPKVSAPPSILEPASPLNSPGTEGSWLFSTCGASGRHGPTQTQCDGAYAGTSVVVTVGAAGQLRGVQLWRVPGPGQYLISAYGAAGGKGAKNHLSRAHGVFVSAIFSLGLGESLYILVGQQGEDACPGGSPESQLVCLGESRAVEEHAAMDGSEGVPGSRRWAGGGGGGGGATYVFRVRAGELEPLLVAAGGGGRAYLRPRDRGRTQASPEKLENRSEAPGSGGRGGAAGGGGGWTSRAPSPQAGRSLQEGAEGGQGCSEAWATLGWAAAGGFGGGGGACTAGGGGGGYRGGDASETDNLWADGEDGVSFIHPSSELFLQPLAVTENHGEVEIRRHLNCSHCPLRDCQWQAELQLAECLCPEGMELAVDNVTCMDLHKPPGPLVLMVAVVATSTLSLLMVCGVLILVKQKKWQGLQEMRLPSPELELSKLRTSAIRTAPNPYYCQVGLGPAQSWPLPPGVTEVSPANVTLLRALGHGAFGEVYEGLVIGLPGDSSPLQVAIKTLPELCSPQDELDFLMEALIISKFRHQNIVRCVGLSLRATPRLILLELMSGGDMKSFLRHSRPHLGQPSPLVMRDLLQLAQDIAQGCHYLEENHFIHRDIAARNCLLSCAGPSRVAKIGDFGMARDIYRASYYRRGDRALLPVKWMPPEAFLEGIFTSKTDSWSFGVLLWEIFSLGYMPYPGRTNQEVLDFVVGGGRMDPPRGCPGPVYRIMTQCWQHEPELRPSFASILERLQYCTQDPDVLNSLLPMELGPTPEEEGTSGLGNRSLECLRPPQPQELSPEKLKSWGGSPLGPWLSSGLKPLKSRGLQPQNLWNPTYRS
# Sequence of Mast/stem cell growth factor receptor Kit (Homo sapiens) (P10721 whole entry): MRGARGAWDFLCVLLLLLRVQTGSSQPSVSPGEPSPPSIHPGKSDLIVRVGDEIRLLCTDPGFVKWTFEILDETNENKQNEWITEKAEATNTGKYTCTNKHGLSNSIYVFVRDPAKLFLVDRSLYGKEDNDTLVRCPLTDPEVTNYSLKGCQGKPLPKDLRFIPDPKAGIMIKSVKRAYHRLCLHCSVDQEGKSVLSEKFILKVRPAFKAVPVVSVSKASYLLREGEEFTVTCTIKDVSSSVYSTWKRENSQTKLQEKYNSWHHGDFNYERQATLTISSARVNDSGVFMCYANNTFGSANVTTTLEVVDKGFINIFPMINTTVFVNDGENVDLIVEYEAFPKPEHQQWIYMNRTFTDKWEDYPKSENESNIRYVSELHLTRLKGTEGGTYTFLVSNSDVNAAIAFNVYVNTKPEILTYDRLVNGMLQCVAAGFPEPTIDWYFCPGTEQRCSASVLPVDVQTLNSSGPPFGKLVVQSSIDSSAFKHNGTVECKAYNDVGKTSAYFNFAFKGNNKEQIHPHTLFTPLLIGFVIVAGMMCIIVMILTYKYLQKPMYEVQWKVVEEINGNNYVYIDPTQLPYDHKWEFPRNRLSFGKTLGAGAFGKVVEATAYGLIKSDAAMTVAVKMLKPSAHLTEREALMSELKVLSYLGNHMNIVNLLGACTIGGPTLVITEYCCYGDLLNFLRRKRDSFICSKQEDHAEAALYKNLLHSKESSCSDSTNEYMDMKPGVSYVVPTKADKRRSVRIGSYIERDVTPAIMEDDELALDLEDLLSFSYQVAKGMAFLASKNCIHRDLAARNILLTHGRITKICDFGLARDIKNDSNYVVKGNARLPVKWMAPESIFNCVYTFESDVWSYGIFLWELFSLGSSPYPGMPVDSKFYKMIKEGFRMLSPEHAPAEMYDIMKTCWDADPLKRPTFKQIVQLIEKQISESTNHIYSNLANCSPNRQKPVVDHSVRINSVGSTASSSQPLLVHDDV
# Sequence of Mast/stem cell growth factor receptor Kit (Homo sapiens), P10721 [V560G] (P10721 whole entry V560G): as the sequence (P10721 whole entry) above, with V560G counted along it
# Sequence of Mast/stem cell growth factor receptor Kit (Homo sapiens), P10721 [T670I] (P10721 whole entry T670I): as the sequence (P10721 whole entry) above, with T670I counted along it
# Sequence of Vascular endothelial growth factor receptor 2 (Homo sapiens) (P35968 whole entry): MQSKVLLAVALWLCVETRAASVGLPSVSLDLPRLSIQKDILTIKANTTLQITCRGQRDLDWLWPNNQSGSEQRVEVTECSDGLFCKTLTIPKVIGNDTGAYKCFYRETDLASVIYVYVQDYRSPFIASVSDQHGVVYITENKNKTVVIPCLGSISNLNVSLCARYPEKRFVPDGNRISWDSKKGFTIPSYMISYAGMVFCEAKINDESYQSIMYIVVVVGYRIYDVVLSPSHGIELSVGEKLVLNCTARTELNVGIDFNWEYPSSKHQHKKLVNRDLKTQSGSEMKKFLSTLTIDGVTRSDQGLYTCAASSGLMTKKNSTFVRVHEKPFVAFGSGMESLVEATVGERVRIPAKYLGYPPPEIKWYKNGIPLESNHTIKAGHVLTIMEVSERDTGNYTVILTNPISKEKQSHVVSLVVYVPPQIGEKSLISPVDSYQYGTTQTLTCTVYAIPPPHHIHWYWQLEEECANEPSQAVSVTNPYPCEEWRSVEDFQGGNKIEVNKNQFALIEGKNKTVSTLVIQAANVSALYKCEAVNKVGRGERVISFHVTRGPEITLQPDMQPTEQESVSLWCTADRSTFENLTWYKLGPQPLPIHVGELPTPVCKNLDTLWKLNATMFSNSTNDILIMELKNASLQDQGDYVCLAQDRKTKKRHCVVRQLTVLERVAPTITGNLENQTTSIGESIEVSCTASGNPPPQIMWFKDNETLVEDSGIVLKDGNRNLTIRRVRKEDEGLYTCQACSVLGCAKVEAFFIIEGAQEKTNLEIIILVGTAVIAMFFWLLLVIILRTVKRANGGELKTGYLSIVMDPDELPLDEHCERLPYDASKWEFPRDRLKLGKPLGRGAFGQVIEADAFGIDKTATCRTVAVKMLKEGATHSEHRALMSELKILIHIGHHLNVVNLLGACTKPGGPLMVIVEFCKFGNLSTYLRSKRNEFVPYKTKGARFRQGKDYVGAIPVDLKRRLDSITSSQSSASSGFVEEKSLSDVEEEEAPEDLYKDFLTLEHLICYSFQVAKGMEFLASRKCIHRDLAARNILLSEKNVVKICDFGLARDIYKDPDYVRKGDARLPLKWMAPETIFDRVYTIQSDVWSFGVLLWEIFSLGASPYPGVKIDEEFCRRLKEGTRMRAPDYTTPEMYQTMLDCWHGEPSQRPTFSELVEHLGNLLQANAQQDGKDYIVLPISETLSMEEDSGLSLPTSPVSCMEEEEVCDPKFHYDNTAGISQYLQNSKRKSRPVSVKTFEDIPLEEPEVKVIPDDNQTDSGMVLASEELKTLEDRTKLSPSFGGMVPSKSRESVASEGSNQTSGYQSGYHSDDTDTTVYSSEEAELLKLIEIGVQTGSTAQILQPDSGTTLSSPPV
# Sequence of Tyrosine-protein kinase JAK1 (Homo sapiens) (P23458 whole entry): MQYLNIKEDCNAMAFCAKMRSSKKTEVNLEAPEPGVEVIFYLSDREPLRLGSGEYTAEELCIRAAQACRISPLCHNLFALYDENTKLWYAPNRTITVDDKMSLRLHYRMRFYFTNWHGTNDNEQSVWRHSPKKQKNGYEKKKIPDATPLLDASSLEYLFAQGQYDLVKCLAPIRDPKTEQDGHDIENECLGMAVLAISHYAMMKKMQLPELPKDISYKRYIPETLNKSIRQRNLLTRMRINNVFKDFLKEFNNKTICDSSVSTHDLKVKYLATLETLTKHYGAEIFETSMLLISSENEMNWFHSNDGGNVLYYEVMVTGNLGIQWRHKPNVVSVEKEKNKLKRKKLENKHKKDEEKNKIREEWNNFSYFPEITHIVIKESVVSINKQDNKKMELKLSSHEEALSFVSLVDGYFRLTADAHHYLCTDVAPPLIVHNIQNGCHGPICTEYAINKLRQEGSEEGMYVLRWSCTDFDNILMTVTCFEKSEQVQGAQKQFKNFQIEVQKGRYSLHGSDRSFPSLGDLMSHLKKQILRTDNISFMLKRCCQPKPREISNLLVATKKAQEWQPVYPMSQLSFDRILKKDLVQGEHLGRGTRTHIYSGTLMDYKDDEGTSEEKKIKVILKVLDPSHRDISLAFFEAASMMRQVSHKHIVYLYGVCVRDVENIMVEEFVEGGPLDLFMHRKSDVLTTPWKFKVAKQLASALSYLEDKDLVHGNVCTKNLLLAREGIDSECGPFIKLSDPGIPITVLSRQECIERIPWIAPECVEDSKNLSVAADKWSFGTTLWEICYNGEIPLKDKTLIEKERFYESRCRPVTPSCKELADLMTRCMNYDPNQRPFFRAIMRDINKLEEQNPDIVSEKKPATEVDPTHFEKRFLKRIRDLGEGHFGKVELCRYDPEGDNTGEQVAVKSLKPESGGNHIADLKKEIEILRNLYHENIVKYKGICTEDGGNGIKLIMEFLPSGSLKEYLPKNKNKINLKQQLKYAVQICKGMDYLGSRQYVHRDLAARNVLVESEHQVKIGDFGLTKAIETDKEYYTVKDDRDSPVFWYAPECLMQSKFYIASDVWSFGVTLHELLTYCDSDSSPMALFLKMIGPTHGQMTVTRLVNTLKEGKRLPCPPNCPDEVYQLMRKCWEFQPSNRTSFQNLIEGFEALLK
# Sequence of Mast/stem cell growth factor receptor Kit (Homo sapiens), P10721 [D816V] (P10721 whole entry D816V): as the sequence (P10721 whole entry) above, with D816V counted along it
# Sequence of Tyrosine-protein kinase Lck (Homo sapiens) (P06239 2-509 limits assumed): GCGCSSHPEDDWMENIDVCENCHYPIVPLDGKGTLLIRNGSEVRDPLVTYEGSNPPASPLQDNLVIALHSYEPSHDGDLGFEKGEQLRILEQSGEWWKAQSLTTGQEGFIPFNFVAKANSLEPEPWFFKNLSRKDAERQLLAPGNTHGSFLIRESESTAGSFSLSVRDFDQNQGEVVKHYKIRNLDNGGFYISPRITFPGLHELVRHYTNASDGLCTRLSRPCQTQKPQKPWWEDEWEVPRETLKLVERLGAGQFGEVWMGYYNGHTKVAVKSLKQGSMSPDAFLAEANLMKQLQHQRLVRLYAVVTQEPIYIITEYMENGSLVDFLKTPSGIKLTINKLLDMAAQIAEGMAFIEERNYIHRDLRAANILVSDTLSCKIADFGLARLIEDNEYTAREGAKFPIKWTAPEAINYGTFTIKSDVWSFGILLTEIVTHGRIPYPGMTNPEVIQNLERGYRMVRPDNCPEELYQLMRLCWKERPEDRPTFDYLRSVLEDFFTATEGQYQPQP
Structure (SMILES),inhibition [1] [%],inhibition [2] [%],inhibition [3] [%],inhibition [4] [%],inhibition [5] [%],inhibition [6] [%],inhibition [7] [%],inhibition [8] [%],inhibition [9] [%],inhibition [10] [%],inhibition [11] [%],inhibition [12] [%],inhibition [13] [%],inhibition [14] [%],inhibition [15] [%],inhibition [16] [%],inhibition [17] [%],inhibition [18] [%],inhibition [19] [%],inhibition [20] [%]
CCS(=O)(=O)c1ccc(OC)c(Nc2ncc(-c3cccc(-c4ccccc4F)c3)o2)c1,2.37,-2.17,1.93,0.19,2.27,1.2,13.9,66.9,89.5,53.7,90.9,-0.16,6.62,2.77,19.6,4.79,19.7,9.89,55.8,1.34
C[C@@H](Oc1cc(-n2cnc3ccc(OCC4CCN(C)CC4)cc32)sc1C(N)=O)c1ccccc1Cl,3.2,8.98,6.05,1.61,2.26,-1.46,29.3,7.07,36.4,5.23,8.33,5.13,8.23,0.47,5.37,-4.48,0.38,7.42,29.8,4.38
C/C(Nc1ccc(S(N)(=O)=O)cc1)=C1/C(=O)Nc2ccccc21,4.72,-6.57,-1.09,-0.57,0.27,-0.45,6.44,9.11,44.5,38.4,90.9,-0.26,-1.16,21,82.5,3.94,22.4,-1.24,4.22,1.12
C[C@@H](Oc1cc(-n2cnc3ccc(OC4CCN(C)CC4)cc32)sc1C(N)=O)c1ccccc1Cl,-1.75,0.47,-0.07,4.66,2.46,-5.38,13.5,9.62,40.3,5.05,5.22,1.72,6.14,1.3,6.17,-4.05,-2.87,-0.67,4.21,4.01
COC(=O)Nc1nc2ccc(Sc3ccc(NC(=O)Nc4cc(C(F)(F)F)ccc4F)cc3)cc2[nH]1,0.87,0.69,-4.92,32.5,2.1,-1.15,2.49,,,1.63,43.9,-2.14,5.31,-0.05,30,2.79,27.3,5.45,34.7,-0.1
COc1ccc2ncn(-c3cc(O[C@H](C)c4ccccc4Cl)c(C(N)=O)s3)c2c1,-2.51,-3.1,2.15,1.31,1.04,-7,-5.28,3.61,13.4,4.64,23.1,2.74,7.75,2.4,7.3,-1.68,0.26,-2.03,-1.76,2.73
Cc1ccc(C(=O)NC(C)C)cc1-c1ccc(C(=O)NCC2CC2)cc1,-0.47,-3.33,-1.59,-1.52,-1.28,0.73,1.51,-1.43,0.78,-2.99,-4.83,14.1,-0.69,-3.01,-1.47,1.17,1.03,-1.32,0.84,-1.19
NS(=O)(=O)c1ccc(N/N=C2\C(=O)Nc3ccc(-c4cnco4)cc32)cc1,-0.93,1.96,6.12,0.38,5.7,-4.76,24.1,6.94,39.1,5.83,42.2,0.65,5.47,1.64,10.7,0.82,3.19,-1.05,4.4,1.24
Cc1ccc(C(=O)NC2CCC2)cc1-c1ccc(C(=O)NCC2CC2)cc1,1.48,0.07,0.59,0.91,0.54,-1.22,1.06,3.33,3.21,2.49,2.43,1.7,1.73,2.13,-0.64,-2.14,2.11,1.6,2.51,2.34
Fc1ccc(-c2c(-c3ccncc3)nc3n2CCS3)cc1,-2.17,1.7,10.2,0.77,4.51,-3.51,2.02,5.2,9.29,3.82,9.55,0.48,4.72,2.05,3.53,-2.29,-3.6,-3.58,-1.31,3.49
NS(=O)(=O)c1ccc(N/N=C2\C(=O)Nc3ccc(C(=O)NCCCn4ccnc4)cc32)cc1,3.12,5.06,23.8,0.1,4.95,-2,18.8,8.51,34.1,4.8,9.5,6.28,9.36,3.5,5.57,-1.18,1.2,1.53,7.02,5.17
O=C(Nc1n[nH]c2cc(-c3ccccc3)ccc12)C1CC1,2.12,2.85,7.69,2.26,0.77,-1.69,0.16,4.79,12.6,3.52,7.38,3.94,8.12,4.34,4.01,1.4,3.87,2.21,6.66,3.88
FC(F)(F)c1cccc(Nc2nccc(-c3cnn4nc(-c5ccccc5)ccc34)n2)c1,3.33,-0.86,0.5,-0.15,0.22,-1.84,-0.12,0.05,6.02,5.78,37.3,1.06,0.54,1.8,5.77,-2.09,1.67,1.68,2.24,0.59
COc1ccc2cc(-c3c(-c4ccncc4)nc(-c4ccc([S+](C)[O-])cc4C)n3C)ccc2c1 (stereo not drawn),0.95,-3.09,4.21,0.25,-0.49,0.51,0.61,8.24,49,-0.44,4.45,-3.23,-3.08,0.48,0.67,4.53,-0.3,0.43,8.73,0.03
